These results are taken from PubChem BioAssay AID2685 (National Center for Advancing Translational Sciences (NCATS), 2010).

Hit rate of the full screen: of about 320,000 compounds, about 2,100 (0.66%) were called active. Roughly 53% stayed inconclusive and do not appear here. Calls follow the shape of the dose curve; as a rule, active = well fitted inhibition curve with a large enough effect in the signal ratio, with a control signal flat (not every such curve was filed as active); inconclusive = small, poorly fitted or top-dose-only effect, or effect the other way, or a change in a side signal; inactive = flat fitted curve, though single readings scatter; the % refers to the signal ratio. The full list was thinned out, with actives kept by preference.
Potency is read from the fitted curve at half-maximal effect.

The experiment can be described thus: qHTS Assay for Lipid Storage Modulators in Drosophila S3 Cells.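 As to cell number change: cells counted by Cell Tracker Red CMTPX staining in the red channel.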 The note with it: BODIPY lipid droplet fluorescence, 18-24 h, cells fed with added oleic acid; cell number change: measured here: cell count max response; series mostly up to 46.1 µM. An outline of the steps:
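Drosophila S3 cells loaded with oleic acid (400 uM, as added) and compounds at several concentrations; lipid droplets imaged by 488-nm laser-scanning cytometry, 500–530 nm intensity and object ratio to cell channel. Percent activity normalized to 20 uM Triacsin C.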
In general terms: qHTS replaces the single test concentration by a dilution series.
Consider `N#C/C(=C\c1ccccc1)C(=O)NC1CC1`, for which the Potency result is “inactive”.
For `COc1cccc(CNC(=O)CC2Sc3ccccc3NC2=O)c1` (stereo unspecified), the Potency entry is “inactive”.
Consider `Cc1ccc(NC(=O)C2(N(C(=O)Cn3nnnc3N)c3ccc(C)cc3)CCCCC2)cc1`, for which the Potency entry is “inactive” and the cell number change is -7.84%.
In the same order, the values of `COc1cc2c(cc1OC)C(COc1ccc(F)cc1)N(C(C)=O)CC2` (stereo unspecified) are “inactive” and -4.23%.
On to `COc1ccc(C)cc1NS(=O)(=O)c1ccc2c(c1)N(C(C)=O)CCO2`, for which the Potency entry was “inactive” and the cell number change worked out at 6.45%.
`CCOC(=O)C(C)(C)NS(=O)(=O)c1ccc(Cl)c([N+](=O)[O-])c1`: the Potency was 20.6 µM (active) and the cell number change is -25%.
As to `Cc1ccc(NC(=O)CSc2nnc(C3CC3)n2N)cc1S(=O)(=O)N1CCOCC1`, the Potency entry was “inactive” and the cell number change was determined as 12.4%.
For `O=C(CN1C(=O)CCS(=O)(=O)c2ccccc21)Nc1cccc(F)c1`, the Potency was 23.1 µM (active) and the cell number change is 3.53%.
With `CCOc1cccc(/C(O)=C2/C(=O)C(=O)N(CCOC)C2c2ccco2)c1` (stereo unspecified), the Potency entry is “inactive” and the cell number change was 3.12%.
For the compound `CC1(C)CC2CC(C)(CN2S(=O)(=O)c2ccc(C(=O)Nc3ccc(Cl)c(S(=O)(=O)N4CCOCC4)c3)cc2)C1` (stereo unspecified), the Potency is 5.8 µM (active).
As to `Cc1cccc(OCc2cc(-c3ccccc3)no2)c1C`, the Potency result was “inactive” and the cell number change was 19.4%.
With `CCN(CC)c1ccc(/C=N/N2CC(=O)NC2=S)cc1`, the Potency is 0.291 µM (active) and the cell number change was -17.5%.
In the same order, the values of `Cc1ccc(-c2c(C(=O)N/N=C/c3ccco3)nnn2-c2nonc2N)cc1` are “inactive” and -15%.
On to `C/C(CC(O)c1ccc2ccccc2n1)=N/O` (stereo unspecified), for which the Potency was 10.3 µM (active) and the cell number change was 3.68%.
In the case of `CCc1ccc(OCCn2ccnc2)cc1`, the Potency result is “inactive” and the cell number change is -22.2%.
Regarding `O=C(C1CCN(S(=O)(=O)c2ccccc2F)CC1)N1CCN(Cc2ccc3c(c2)OCO3)CC1`, the Potency result was “inactive” and the cell number change was -10.8%.
As to `CC(=O)c1ccc(S(=O)(=O)N2CCN(CC(=O)Nc3ccc(Cl)c([N+](=O)[O-])c3)CC2)cc1`, the Potency is 29.1 µM (active) and the cell number change is -15.2%.
For the compound `COc1ccc(CCN(C)C(=O)c2cc(=O)c3ccccc3o2)cc1OC`, the Potency was 0.731 µM (active) and the cell number change stood at -2.86%.
In the same order, the values of `CCC(CC)NC(=O)COC(=O)c1ccc2c(c1)C(=O)N(Cc1ccco1)C2=O` are “inactive” and -0.427%.
As for `COc1ccc(C(=O)NCC2(c3ccccc3)CCOCC2)cc1`, the Potency entry is “inactive” and the cell number change was 16.9%.
With `CC(=O)NC(c1ccc(C(C)C)cc1)c1ccc2cccnc2c1O` (stereo unspecified), the Potency entry is “inactive”.
For `CCOC(=O)N/N=C/c1ccc(OC)c(O)c1`, the Potency entry was “inactive” and the cell number change was 4.89%.
For the compound `O=C1CC(=O)N(CCc2ccccc2)C(=O)N1CCc1ccccc1`, the Potency entry was “inactive” and the cell number change was determined as -9.18%.
Consider `CCCCCN=CC1=C(O)CC(c2ccccc2)CC1=O` (stereo unspecified), for which the Potency entry is “inactive” and the cell number change worked out at -15.5%.
Turning to `CC(C)(C)OC(=O)[C@H](NC(=O)OCc1ccccc1)c1ccccc1`, the Potency result is “inactive” and the cell number change worked out at -4.27%.
Take `CCOC(=O)CNC(=O)CSc1nc(Cc2cccs2)nc2ccccc12`: the Potency entry is “inactive” and the cell number change is -11.5%.
As for `C/C(=N\NC(=O)CC#N)c1ccc(Oc2ccccc2)cc1`, the Potency entry is “inactive” and the cell number change turned out to be 6.12%.
On to `CCOc1ccc(CNC(=O)C2Cc3cc(S(=O)(=O)N4CCCCC4)ccc3N2C(C)=O)cc1` (stereo unspecified), for which the Potency result was “inactive” and the cell number change is 8.5%.
As to `Cn1cccc1C(=O)C(=O)Nc1ccccc1`, the Potency entry was “inactive” and the cell number change is -12.6%.
For the compound `O=[N+]([O-])/C=C/c1cn(Cc2ccccc2)c2ccccc12`, the Potency was 10.3 µM (active).
For `CSCC(=O)N1CCCC(N2CCN(c3cccc(C(F)(F)F)c3)CC2)C1` (stereo unspecified), the Potency was 13 µM (active) and the cell number change was 7.35%.
Take `CN(C)CCC1CCN(c2cc(C#N)c(C#N)cc2[N+](=O)[O-])CC1`: the Potency result was “inactive” and the cell number change is -1.99%.
With `COc1ccc(-c2nn(CCC#N)cc2C=C(C#N)C#N)cc1`, the Potency result was “inactive” and the cell number change turned out to be 16.7%.
In the same order, the values of `CC(=O)NC1=NN(C(C)=O)C(C)(CS(=O)(=O)c2ccc(Cl)cc2)S1` (stereo unspecified) are “inactive” and -3.99%.
Take `CCOc1ccc(CNc2ccc(N3CCCC3)cc2)cc1`: the Potency entry was “inactive”.
In the case of `CCN(CC(=O)Nc1ccc(NC(C)=O)cc1)C(=O)CSc1ncnc2sc(C)c(C)c12`, the Potency result is “inactive”.
For `Cc1cc(C)n(C(=O)CCCC(=O)n2nc(C)cc2C)n1`, the Potency entry is “inactive” and the cell number change was found to be -1.02%.
As for `COc1ccccc1N(CC(=O)NCCc1ccccc1)C(=O)CCC(=O)Nc1nccs1`, the Potency was 2.06 µM (active) and the cell number change is -5.22%.
On to `O=S(=O)(c1ccccc1)N1CCN(c2cccc(Cl)c2)CC1`, for which the Potency result is “inactive” and the cell number change was determined as -13.5%.
As to `COc1ccc(OC)c(CNC(=O)C(C)n2nc(C)c3c(C)n(-c4ccccc4)nc3c2=O)c1` (stereo unspecified), the Potency result was “inactive” and the cell number change was found to be -28%.
Regarding `O=C(CSc1ncnc2c1nnn2Cc1ccc(F)cc1)NC1CCCCC1`, the Potency was 20.6 µM (active) and the cell number change was -16.3%.
In the same order, the values of `Cc1ccc(S(=O)(=O)N2CC(=O)Nc3ccccc32)c(C)c1NS(C)(=O)=O` are “inactive” and -8.89%.
For the compound `Cc1nn(-c2ccccc2)c2[nH]c(=O)c(CNc3ccc(N4CCOCC4)cc3)cc12`, the Potency entry is “inactive” and the cell number change was -0.634%.
As to `Cn1c2ccccc2c2nnc(SCC(=O)NC3CC3)nc21`, the Potency result is “inactive” and the cell number change is -0.952%.
In the case of `Cn1cnnc1Sc1nc2c(c(=O)n(C)c(=O)n2C)n1Cc1ccccc1Cl`, the Potency entry was “inactive” and the cell number change came out at 16.5%.
Consider `O=C(O)c1c(-n2cccc2)sc2c1CCCC2`, for which the Potency result was “inactive” and the cell number change came to 1.31%.
For the compound `COC(=O)[C@H](CCSC)NC(=O)Nc1ccc(C)c(C)c1`, the Potency is 5.17 µM (active) and the cell number change was -12.2%.
For the compound `CC(C)(C)n1ncc2c(=O)n(Cc3c(F)cccc3Cl)cnc21`, the Potency entry was “inactive” and the cell number change is 4.75%.
For the compound `COc1ccccc1Nc1nc(N)nc(CSC(=S)N2CCC(C)CC2)n1`, the Potency entry was “inactive” and the cell number change is 8.57%.
For `Cc1cccc(NC(=O)CN2C(=O)N/C(=C\c3ccc(-c4cccc(C(=O)O)c4)o3)C2=O)c1`, the Potency result is “inactive” and the cell number change amounted to -0.725%.
As to `O=C(NCC1CCCO1)c1ccc2c(c1)C(=O)N(C1CCCCC1)C2=O` (stereo unspecified), the Potency entry was “inactive” and the cell number change is 2.66%.
For `O=S(=O)(/N=C(/Nc1ccccc1F)c1ccccc1)c1ccccc1`, the Potency entry is “inactive”.
With `O=C(NCCCN1CCCCC1)C1CCN(S(=O)(=O)N2CCC3(CC2)OCCO3)CC1`, the Potency entry is “inactive” and the cell number change was -12.2%.
`O=C(CN1C(=O)NC(Cc2ccccc2)C1=O)Nc1ccccc1` (stereo unspecified): the Potency result was “inactive”.
Regarding `Cc1cc(-c2ccc(Cl)cc2Cl)c(C#N)c(=O)[nH]1`, the Potency result was “inactive”.
As for `O=C(Nc1ccnn1C1CCN(Cc2ccc(O)c(Cl)c2)CC1)C1CCCC1`, the Potency result is “inactive” and the cell number change amounted to 6.1%.
In the same order, the values of `COc1ccccc1-n1cnnc1SCC(=O)N1CCN(C(=O)c2ccco2)CC1` are “inactive” and 21.6%.
In the case of `O=C(Nc1cccc2ncccc12)c1cccnc1`, the Potency result was “inactive” and the cell number change came to 4.51%.
